ATXN2 expr inh: ATXN2 expression inhibition; AID 1745845; actives 0.72% (n = 360,000); Potency, µM (doses to about 57 µM), inactives show at the highest dose activity change, negative = inhibition, actives largely listed as inhibitors; HEK-293 ATXN2-luciferase reporter, luminescence, 24 h; note: % is set by controls: 0 for no effect and ±100 for the full control effect; nearly all actives have a fitted effect of over 55% in size
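ATXN2-luciferase reporter cells (luciferase flanked by upstream and downstream ATXN2 gene portions) were treated 24 h at 37 °C with compounds at up to 57 uM. SteadyGlo luminescence gave expression; GF-AFC fluorescence gave viability.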
KB-3-1 cytotox: KB-3-1 parental cell cytotoxicity. Potency, µM (series often up to 46.1 µM), hits mostly cytotoxic. KB-3-1 viability, CellTiter-Glo ATP luminescence, 72 h. actives 1.4% (n = 400,000); note: % is set by controls: 0 for no effect and ±100 for the full control effect; nearly all actives have a fitted effect of over 60% in size
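Cytotoxicity in the drug-sensitive parental line KB-3-1 was scored as loss of CellTiter-Glo luminescence following 72 h incubation with compound. Values come from curve fitting of normalized concentration-response data.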
S2 tox: reduces viability in counter-screen for ATXN expression inhibitors; S2 cells (HEK-293 line with an ATXN2-luciferase reporter) viability, CellTiter-Fluor protease fluorescence, 24 h; Potency, µM (doses to about 56.7 µM), actives largely listed as cytotoxic; actives 0.49% (n = 400,000); note: nearly all actives have a fitted effect of over 40% in size
HepG2 tox: kills HepG2 cells in TGF-b inhibitor counter-screen | HepG2 CAGA-GFP viability, ATP luminescence, 18 h | Potency, µM (titrated, usually from 46.1 µM), without a hit: top-dose activity change, negative = cytotoxicity, actives largely listed as cytotoxic | actives 0.76% (n = 410,000) | AID 588856
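HepG2 CAGA-GFP cells (1000/well, DMEM with 1% FBS) received compound, then TGF-beta at 500 pg/mL final, and were incubated 18 hours at 37 degrees C. Viability was read by CellTiter-Glo luminescence. Media-only wells were set as complete cell-killing and DMSO as no toxicity.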
TGFb inhibitor: blocks TGF-b signaling; HepG2 CAGA-GFP TGF-b/SMAD3 reporter, GFP fluorescence, 18 h; TGF-beta stimulated, 500 pg/mL final; Potency, µM (titrated, usually from 46.1 µM), inactives show top-dose activity, negative = inhibition, most hits filed as inhibitors; actives 1.2% (n = 410,000); AID 588855; note: % is set by controls: 0 for no effect and ±100 for the full control effect; nearly all actives have a fitted effect of over 65% in size
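Read-out: total well GFP (ex488/em500-530) summed from mean per-cell fluorescence. Cells: HEPG2 CAGA-GFP, 1% FBS DMEM, 18 h at 37 degrees C with 500 pg/mL final TGF-beta. Unstimulated wells served as the full-inhibition control; stimulated DMSO wells = 0%.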
KB-V1 MDR tox: KB-V1 MDR subline cytotoxicity | KB-V1 MDR cells viability, CellTiter-Glo, 72 h | Potency, µM (top dose mostly 46.1 µM), actives largely listed as cytotoxic | actives 3.4% (n = 400,000); note: % is set by controls: 0 for no effect and ±100 for the full control effect; nearly all actives have a fitted effect of over 60% in size
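qHTS viability screen in drug-selected KB-V1 MDR cells: 72 h compound treatment at 37 degrees C, ATP luminescence end point.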
Active calls of the source: *; i = inactive; ? = inconclusive; · = no result shown; ! = not confirmed by another sample. The list is not random: actives were taken first. Their share in the collection is about 5.9%. Calls come from the whole dose curve; as a rule, active = well fitted curve in the direction sought with a large enough effect; inconclusive = small, poorly fitted or top-dose-only effect, or another doubt; inactive = no such curve, though single readings can be large; an effect the other way counts as inactive or inconclusive. Potency is the fitted concentration of half-maximal effect.

SMILES	ATXN2 expr inh	KB-3-1 cytotox	S2 tox	HepG2 tox	TGFb inhibitor	KB-V1 MDR tox
CC1Oc2ccccc2N(CC(=O)NCCc2ccccc2)C1=O (stereo not given)	-3.0%	i	i	-10.4%	0.0%	16.4µM*
CCOc1ccc(S(=O)(=O)Nc2cccc(-c3ccc(OCC)nn3)c2)cc1	0.0%	i	?	-25.3%	0.0%	i
COCC(=O)Nc1ncc(S(=O)(=O)c2ccc([N+](=O)[O-])cc2)s1	-8.6%	i	i	-16.4%	-5.5%	i
O=C(Nc1ccc2nc(-c3ccc(Br)o3)[nH]c2c1)c1cccs1	-6.1%	?	?	-39.1%	4.5%	8.2µM*
CC(C)C[C@@H](CN1CCCC1CN1C(=S)NC[C@@H]1Cc1ccccc1)N1C[C@H](Cc2ccccc2)N(CC2CCCCCC2)C1=S (stereo not given in full)	-24.3%	i	?	·	·	?
O=C1OCC2=C1C(c1ccc3c(c1)OCO3)Sc1ccccc1N2 (stereo not given)	-9.8%	i	i	2.9%	-3.8%	i
CCCOc1ccc(C(=O)Nc2c(C(=O)c3ccc(C)cc3)oc3ccccc23)cc1	6.0%	i	i	1.2%	1.2%	i
Nc1cccc(-c2nc3ccc(C(=O)c4ccccc4)cc3[nH]2)c1	·	6.51µM*	?	-31.1%	?	3.66µM*
O=[N+]([O-])c1cc(-c2ncccn2)c([N+](=O)[O-])s1	?	16.4µM*	·	-95.9%	11.2µM*	?
OC1CCCN(Cc2c3ccccc3cc3ccccc23)C1 (stereo not given)	17.8µM*	i	i	-12.0%	-12.8%	?
Cc1cc([N+](=O)[O-])nn1CCCC(=O)N1CCN(c2ccc(F)cc2)CC1	-11.2%	i	i	-5.6%	-15.5%	18.4µM*
Fc1ccc(-c2csc(Nc3ccccn3)n2)c(F)c1	49.9%	18.4µM*	i	-35.7%	?	?
Cc1ccc(-c2csc(NC(=S)NC(=O)/C=C/c3ccco3)n2)cc1	-17.1%	5.8µM*	i	2.3%	-0.9%	3.26µM*
O=C(Nc1nnc(-c2ccncc2)s1)Nc1ccc(Cl)cc1Cl	·	i	·	·	·	i
CC(C)(C)c1ccc(Oc2ccc(NC(=O)CCC(=O)OCC(=O)c3ccccc3)cc2)cc1	-1.6%	i	?	-54.9%	?	i
Cc1ccc(NC(=O)c2c(C)noc2-c2snnc2C)cc1	-13.7%	?	?	5.7%	4.1%	?
O=C(Nc1cccc(C(F)(F)F)c1)C1CCCN1S(=O)(=O)c1cccc2cccnc12 (stereo not given)	?	i	i	-19.1%	-4.0%	2.59µM*
O=S(=O)(c1ccc(Cl)cc1)N1CCN(c2nc(-c3ccccc3)nc3ccccc23)CC1	·	i	·	-2.7%	11.3%	i
Cc1ccc(OCCCN2C(=O)C(=O)c3cccc(C)c32)cc1	10.3%	i	i	-20.5%	?	i
Cc1cc(O)c(C(=O)/C=C/c2cccc([N+](=O)[O-])c2)c(=O)o1	-4.5%	i	i	-6.3%	-11.1%	i
Cc1ccc(C)c(NS(=O)(=O)c2ccc(-c3cnc(C4CC4)o3)cc2)c1	·	?	?	-49.8%	?	0.326µM*
CCC(=O)c1ccccc1OCCSc1nc(C)cc(=O)[nH]1	0.6%	i	i	-0.2%	-16.1%	14.6µM*
O=C(CCl)Nc1cc(SCC(O)CO)cc([N+](=O)[O-])c1 (stereo not given)	3.98µM*	5.8µM*	8.91µM*	-89.9%	2.82µM*	?
Cc1[nH]c2ccccc2c1C(c1ccccc1)c1ccc(Cl)s1 (stereo not given)	?	i	?	-95.8%	?	i
Cc1ccc(OCC(=O)N2CCN(c3nnc(-c4ccc(C)cc4)c4ccccc34)CC2)cc1	28.2µM*	16.4µM*	?	-28.1%	?	2.59µM*

From PubChem
